ALOX15B inhib – qHTS Assay for Inhibitors of 15-hLO-2 (15-human lipoxygenase 2). purified 15hLO-2, xylenol orange hydroperoxide absorbance. Polyunsaturated fatty acid lipoxygenase ALOX15B (Homo sapiens), O15296. hit rate 0.56% among 110,000. Potency, µM (series often up to 57.1 µM), without a hit: at the top dose activity change, negative = inhibition, actives largely listed as inhibitors; note: potency is the fitted concentration of half-maximal effect; nearly all actives have a fitted effect of over 60% in size
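Screening format was qHTS against 50 nM purified 15hLO-2 in Hepes pH 7.5 with detergent. Activity follows hydroperoxide formation from 45 uM arachidonic acid, measured as 573:405 nm absorbance ratio of the ferric-xylenol orange complex.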
HPGD block – qHTS Assay for Inhibitors of HPGD (15-Hydroxyprostaglandin Dehydrogenase). hit rate 4.3% among 150,000. AID 894, 2007. purified HPGD, NADH fluorescence kinetic, PGE2 substrate. Potency, µM, inactives show top-dose activity change, negative = inhibition, actives largely listed as inhibitors; active = well fitted inhibition curve with a large enough effect, not every such curve was filed as active; inconclusive = small, poorly fitted or top-dose-only effect, or another doubt; inactive = no such curve, though single readings can be large or run the other way; note: potency is the fitted concentration of half-maximal effect
Target sequence (P15428 whole entry, looked up): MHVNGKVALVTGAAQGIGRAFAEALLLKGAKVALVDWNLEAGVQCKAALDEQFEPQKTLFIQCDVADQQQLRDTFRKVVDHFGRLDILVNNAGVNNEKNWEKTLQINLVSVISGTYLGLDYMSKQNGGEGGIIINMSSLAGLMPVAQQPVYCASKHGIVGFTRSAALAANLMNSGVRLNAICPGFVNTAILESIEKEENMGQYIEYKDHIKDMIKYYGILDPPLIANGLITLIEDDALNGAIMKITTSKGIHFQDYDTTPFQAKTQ
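NADH formation kinetics: reaction with 30 uM PGE2 and 1 mM NAD+ (final), 20 nM enzyme, Tris-HCl pH 8 with Tween 20, after 15 min compound preincubation at room temperature. Fluorescence change, last versus first of five reads.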
12-hLO inh – qHTS Assay for Inhibitors of 12-hLO (12-human lipoxygenase) | Polyunsaturated fatty acid lipoxygenase ALOX12 (Homo sapiens), P18054 | purified 12-hLO, xylenol orange hydroperoxide absorbance | Potency, µM (doses to about 57.1 µM), inactives show top-dose activity change, negative = inhibition, most hits filed as inhibitors | hit rate 0.12% among 150,000 | AID 1452, 2008; note: potency is the fitted concentration of half-maximal effect; nearly all actives have a fitted effect of over 55% in size
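150 nM 12hLO, 25 mM Hepes pH 7.0 + 0.01% Triton X-100; cpd preinc 15 min RT; 40 uM arachidonic acid, 30 min RT; Fe-XO 30 min; A573/A405 ratio as read-out.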
PNC inhibitor – High Content Assay for Compounds that inhibit the Assembly of the Perinucleolar Compartment | activity change (PNC), negative = inhibition, % at 10 µM | PC3M PTB-GFP, PNC prevalence imaging, 16 h; stronger effect = lower value | hit rate 3.1% among 140,000;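 active = readout at or below -70, meaning at least 70% loss of cells showing the perinucleolar compartment, a nuclear body marking cancer cells; inconclusive = readout between -30 and a set limit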;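 note: plate controls were DMSO wells for no effect and camptothecin positive control wells for full effect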
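Compounds are pinned in duplicate onto adhered PC3M cells stably expressing GFP-tagged PTB and incubated 16 h at 37 C. Cells are then fixed, nuclei stained with Hoechst, and PNC-positive cells counted.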
IMPase Li cell – qHTS Assay for Identifying the Cell-Membrane Permeable IMPase Inhibitors: Potentiation with Lithium. CHO-M1 cells, IP1 TR-FRET (IP-One), carbachol + lithium. Potency, µM (top dose mostly 59.4 µM), for inactives: top-dose activity, negative = IMPase inhibition, most hits filed as inhibitors. hit rate 0.35% among 210,000;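 note: IP1 builds up when IMPase is blocked and the TR-FRET signal falls; potency is the fitted concentration of half-maximal effect; plate controls were basal vehicle for no effect and high inhibitor control for full effect; nearly all actives have a fitted effect of over 50% in size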
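IP1 accumulation measured by competitive TR-FRET in lysed CHO-M1 cells after 30 min compound exposure at 37C, with a small lithium addition to potentiate weak responses. Hill-equation AC50 from ratio and donor-channel data.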
IMPase cell inh – qHTS Assay for Identifying the Cell-Membrane Permeable IMPase Inhibitors; Inositol monophosphatase 1 (Rattus norvegicus), P97697; CHO-M1 cells, IP1 accumulation, HTRF TR-FRET ratio; inhibition (IP1 accumulation), % at 46.1 µM; 120,000 tested, under 10 active; AID 901, 2007; active = well fitted curve in the direction sought with a large enough effect in the signal ratio, not every such curve was filed as active; inconclusive = small, poorly fitted or top-dose-only effect, or a change in a side signal; inactive = no such curve, though single readings can be large or run the other way; the % refers to the signal ratio;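 note: cells stimulated with carbachol in lithium chloride buffer; plate controls were DMSO basal wells for no effect and reference inhibitor wells for full effect; higher means more IMPase inhibition seen as more IP1 and lower FRET ratio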
Target sequence (P97697 whole entry, looked up): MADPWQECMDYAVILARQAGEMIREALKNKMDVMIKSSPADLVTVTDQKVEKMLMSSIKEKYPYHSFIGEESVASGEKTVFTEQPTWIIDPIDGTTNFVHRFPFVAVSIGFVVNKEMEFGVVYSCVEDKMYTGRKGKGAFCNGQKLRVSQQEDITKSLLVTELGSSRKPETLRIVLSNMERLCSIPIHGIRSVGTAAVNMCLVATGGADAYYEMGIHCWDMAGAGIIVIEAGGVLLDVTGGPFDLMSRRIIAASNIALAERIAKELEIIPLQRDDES
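Seeded CHO-M1 cells were dosed with compound at up to 46 uM, stimulated with carbachol for 30 min, then lysed in IP-One detection reagents. Higher IP1 lowers the TR-FRET signal.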
Starred values were filed as active, the others as inactive; ? = inconclusive; . = no result given; [ ] = remark or other dose. An excerpt weighted towards active compounds, which were near 5.3% of everything screened. Unless noted, calls come from the whole dose curve; as a rule, active = well fitted curve in the direction sought with a large enough effect; inconclusive = small, poorly fitted or top-dose-only effect, or another doubt; inactive = no such curve, though single readings can be large; an effect the other way counts as inactive or inconclusive. Unless noted, % is set by controls: 0 for no effect and ±100 for the full control effect.

SMILES	ALOX15B inhib	HPGD block	12-hLO inh	PNC inhibitor	IMPase Li cell	IMPase cell inh
CCOC(=O)C(NC(=O)c1ccc(OC)cc1)(N1CCCC1=O)C(F)(F)F (stereo not drawn)	.	2.2%	-0.1%	-15.0	-6.7%	.
COc1cc(C(=S)N2CCCC2)cc(Cl)c1OCC(=O)Nc1ccc(C)cc1C	.	7.94µM*	-21.5%	5.5	0.8%	.
Cc1ccc(N2C(=O)CC(N3CCN(C)CC3)C2=O)cc1 (stereo not drawn)	.	-10.6%	1.0%	-100.0*	0.7%	6.9
CCOC(=O)C1Cn2c(nc3c(c2=O)C2(CCCC2)Cc2ccccc2-3)S1 (stereo not drawn)	5.8%	?	-9.0%	-102.7*	9.7%[38.3 µM]	3.5
CCOc1ccccc1NC(=O)CSc1nnc(N)s1	.	.	.	.	.	-2.2
CN(C)CCCCNC(=O)c1ccc(-n2c(=O)c(=O)[nH]c3ccccc32)cc1	.	-9.8%	-2.6%	.	.	.
CS(=O)(=O)Nc1ccc(C(=O)N2CCc3ccccc3C2)cc1	.	.	.	.	6.2%	.
COc1cc(C(=O)NNC(=O)c2ccc(NC(C)=O)cc2)cc(OC)c1OC	.	.	.	.	3.2%	.
Oc1cc2c(cc1O)[C@@H](c1ccccc1)CNCC2	.	20µM*	-4.6%	8.0	4.7%	.
O=C1CCCC(O)=C1C(C#Cc1ccccc1)C1=C(O)CCCC1=O	?	3.98µM*	-5.7%	?	9.6%[38.3 µM]	-4.0
O=C(CCc1ccccc1)NC(=S)Nc1ccccc1Br	.	.	.	.	13.2%	.
C/C(=N/NC(=O)CNC(=O)COc1ccccc1)c1ccco1	.	-9.0%	-1.1%	18.1	0.6%	16.8
CCSc1nnc(NC(=O)c2ccc3ccccc3n2)s1	34.7%	-24.4%	-10.7%	8.2	-0.5%[38.3 µM]	?
Cc1cnc(CNc2nc(-c3ccc(C(=O)N(C)C)cc3)nc3ccccc23)cn1	-2.1%	14.1µM*	4.9%	.	0.1%	.
O=C(CSc1nc2c(c(=O)[nH]1)CCCC2)Nc1ccc(Cl)cc1F	-2.2%	?	-8.6%	-0.1	1.8%[38.3 µM]	4.3
CCc1nc(SCC(=O)c2ccc(C)c(C)c2)n[nH]1	-12.1%	?	-7.1%	17.5	1.9%[38.3 µM]	-4.3
O=C(COc1ncnc2ccccc12)c1ccc(Cl)cc1	.	.	.	.	-3.5%	.
Cc1ccc(C(=O)O[C@@H](C(=O)O)[C@@H](OC(=O)c2ccc(C)cc2)C(=O)O)cc1 (tested in a mixture with another compound)	-4.7%	.	3.4%	.	.	5.5
COC(=O)c1c(NC(=O)CN2CCC3(O)CCCCC3C2c2ccccc2OC)sc(C)c1C (stereo not drawn)	.	?	-1.8%	91.6	7.5%	.
COc1ccc(CCN(Cc2cccs2)S(=O)(=O)c2ccc(S(=O)(=O)N(C)C3CCCCC3)cc2)cc1OC	.	-15.6%	-2.0%	2.5	4.8%	0.6
CC(NC(=O)CCN1C(=O)c2ccccc2C1=O)c1ccc2c(c1)CCCC2 (stereo not drawn)	.	-3.4%	-2.8%	-113.4*	-3.1%	.
Cc1nonc1-c1csc(N)n1	.	.	.	.	9.1%	.
CCCCS(=O)(=O)/C=C\C=C/S(=O)(=O)CCCC	-12.0%	25.1µM*	1.6%	?	18.7%	9.0
COc1ccc(-c2nc3cnc(N4CCNCC4)nc3n(Cc3cccs3)c2=O)cc1	48.1%	.	.	.	9.5%	.
COc1ccc(CN2CC(C(=O)NCCN3CCOCC3)CC2=O)cc1 (stereo not drawn)	1.9%	-2.5%	-2.9%	-89.5*	22.1%[38.3 µM]	19.1
SMILES	ALOX15B inhib	HPGD block	12-hLO inh	PNC inhibitor	IMPase Li cell	IMPase cell inh
CCOC(=O)c1ccc(NS(=O)(=O)c2ccc3c(c2)OCCO3)cc1	.	.	.	.	.	3.8
COc1ccccc1N(CN1C(=O)c2ccccc2C1=O)C(=O)c1cccc(C)c1	.	-10.5%	1.5%	6.3	4.2%	7.6
CC(C)[C@H](O)C1=CCCCC1=O	.	-0.7%	.	.	21.2%	.
COc1ccc(CCNC(=O)CN(c2ccc(OC)c(OC)c2)S(C)(=O)=O)cc1	-2.6%	-4.1%	5.2%	-139.2*	10.5%[38.3 µM]	-0.3
COc1ccc(C2C(C(C)=O)=C(O)C(=O)N2C)c(OC)c1 (stereo not drawn)	6.5%	-9.5%	3.7%	-127.2*	-8.2%[38.3 µM]	-3.2
Cc1noc(NS(=O)(=O)c2ccc(NC(=O)CSc3n[nH]c(-c4ccccc4)n3)cc2)c1C	-3.2%	4.47µM*	-1.0%	-16.7	6.1%[38.3 µM]	14.0
O=C(NNC(=O)c1cccnc1SCc1cccc([N+](=O)[O-])c1)c1ccc(F)cc1	.	-8.0%	-2.8%	-87.3*	9.7%	-7.6
Cc1ccc(S(=O)(=O)Cc2sc3ccccc3[n+]2C)cc1	-11.3%	22.4µM*	0.3%	26.0	18.8%[38.3 µM]	8.4
COC(=O)c1ccc(C(NC(=O)OCc2ccccc2)/C(I)=C/[C@@H](C)C(=O)NCC2CC2)cc1 (stereo partly drawn)	-3.6%	14.1µM*	-0.8%	.	8.6%	.
CC1=NN=C(c2ccccc2)C(c2c[nH]c3ccccc23)N1O (stereo not drawn)	.	-4.7%	-4.1%	-113.8*	-2.3%	.
CCOC(=O)c1ccc2c(c1)C1C=CCC1C(C(=O)O)N2 (stereo not drawn)	16.4%	15.8µM*	-29.0%	-18.9	13.3%[38.3 µM]	6.0
COc1ccccc1NC(=O)c1ccc(-c2nn(C)c(=O)c3ccccc23)cc1	.	.	.	.	15.1%	.
CC(NC(=O)CCCN1C(=O)c2ccccc2C1=O)c1ccc2c(c1)CCCC2 (stereo not drawn)	-23.8%	-11.4%	-2.4%	?	?	0.3
Cc1cc(C)c2nc(NC(=O)[C@@H](NC(=O)c3cccc(S(=O)(=O)N4CCOCC4)c3)C(C)C)sc2c1	.	-16.6%	0.5%	20.9	5.7%	.
O=C(COC(=O)c1n[nH]c2ccccc12)NC(=O)NC1CCCCC1	-10.3%	-11.7%	-5.3%	-126.9*	-0.7%[38.3 µM]	-7.0
COc1ccc(-c2nc(N)n(C(=O)c3ccccc3Cl)n2)cc1	.	-13.2%	-9.6%	38.7	9.2%	.
O=C(O)C1C2C=CC(C2)C1C(=O)Nc1ccc(C(=O)N2CCCCC2)cc1 (stereo not drawn)	-5.3%[11.4 µM]	1.26µM*	3.6%	7.7	14.8%[38.3 µM]	-4.1[1.84 µM]
CC1CN(C(=O)COC(=O)c2ccc(N)c([N+](=O)[O-])c2)CC(C)O1 (stereo not drawn)	.	28.2µM*	-1.8%	?	4.2%	9.5
Clc1ccc(Cl)c(-c2nn3c(COc4ccccc4)nnc3s2)c1	-9.4%	10µM*	-8.7%	-1.9	46.3%[38.3 µM]	4.3
Cc1cc(Sc2nc(NC(C)C)nc(NC(C)C)n2)nc(Cl)n1	.	.	.	.	8.1%	.
Cc1noc(C)c1CSc1nnc(-c2ccccc2)n1N	-17.6%	20µM*	-3.2%	1.8	-1.5%[38.3 µM]	0.7
CC(OC(=O)c1ccco1)C(=O)NC1CCCCC1 (stereo not drawn)	-0.1%	14.1µM*	0.7%	-18.4	-4.8%[38.3 µM]	4.6
Cc1nn(Cc2ccccc2Cl)c(C)c1C(=O)Nc1nnc(C2CC2)s1	14.4%	-24.6%	1.5%	-96.7*	22.3%[38.3 µM]	2.2

Screening data from PubChem BioAssay.
